Measurements from PubChem BioAssay (NCATS).
Results filed as inconclusive are left out. Activity calls are given as the source filed them. Calls come from the whole dose curve; as a rule, active = well fitted inhibition curve with a large enough effect; inconclusive = small, poorly fitted or top-dose-only effect; inactive = flat fitted curve, though single readings scatter. Bridge positions count the residues as written; N and C are the ends. Square brackets hold non-standard residues; d marks the D form. Peptide text beside a SMILES is read from it. * marks the point of attachment. Ileψ(thiazoline)Cys = CC[C@H](C)[C@H](N)C1=N[C@H](C(=O)*)CS1; d(aIle) = CC[C@H](C)[C@@H](N)C(=O)O; dOrn = NCCC[C@@H](N)C(=O)O

Tested on: CP185
Experiment: qHTS profiling for inhibitors of Plasmodium falciparum proliferation (AID 504749); note: nearly all actives have a fitted effect of over 60% in size;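 for activity, negative = inhibition: 0% = DMSO vehicle and full inhibition = artemisinin control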
Settings: P. falciparum in erythrocytes, SYBR Green DNA, 72 h; series mostly up to 12.8 µM; activity, negative = inhibition: at the top concentration
How it was run: (§1)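 Parasite proliferation within erythrocytes, 72 h exposure. Endpoint: SYBR Green I fluorescence after overnight lysis at room temperature. Controls: 0.29 uM artemisinin, DMSO.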
Potency is the fitted concentration of half-maximal effect.

SMILES	activity, negative = inhibition	Potency
C[C@@H]1C[C@H]2[C@@H]3C[C@H](F)C4=CC(=O)C=C[C@@]4(C)[C@]3(F)[C@H](O)C[C@]2(C)[C@@]1(O)C(=O)CO	4.82% (inactive)	–
C[C@H](O)Cn1cnc2c1c(=O)n(C)c(=O)n2C	7.77% (inactive)	–
CCCCC[C@H](O)/C=C\[C@@H]1[C@H](O)CC(=O)[C@@H]1CCCCCCC(=O)O	0.202% (inactive)	–
CC(=C(CCOP(=O)(O)O)SC(=O)c1ccccc1)N(C=O)Cc1cnc(C)nc1N	2.54% (inactive)	–
NC[C@@H]1O[C@@H](O[C@H]2[C@H](O)[C@H](O[C@@H]3O[C@H](CO)[C@@H](O)[C@H](N)[C@@H]3O)[C@@H](N)C[C@H]2N)[C@H](N)C[C@@H]1O	0.524% (inactive)	–
CCc1c(C)[nH]c2c1C(=O)[C@H](CN1CCOCC1)CC2	0.292% (inactive)	–
C=C1c2c(Cl)ccc(O)c2C(O)=C2C(=O)[C@@]3(O)C(O)=C(C(N)=O)C(=O)[C@@H](N(C)C)[C@@H]3[C@@H](O)[C@H]12	-27.9% (inactive)	–
CCC(=O)OCC(=O)[C@@]1(OC(=O)CC)[C@H](C)C[C@@H]2[C@@H]3[C@H]([C@@H](O)C[C@@]21C)[C@]1(C)C=CC(=O)C=C1C[C@@H]3Cl	1.26% (inactive)	–
CC[C@H](C)[C@H](N)C1=N[C@H](C(=O)N[C@@H](CC(C)C)C(=O)N[C@@H](CCC(=O)O)C(=O)N[C@@H](C(=O)N[C@H]2CCCCNC(=O)[C@@H](CC(N)=O)NC(=O)[C@@H](CC(=O)O)NC(=O)[C@@H](Cc3cnc[nH]3)NC(=O)[C@@H](Cc3ccccc3)NC(=O)[C@@H]([C@@H](C)CC)NC(=O)[C@@H](CCCN)NC2=O)[C@@H](C)CC)CS1 ({Ileψ(thiazoline)Cys}-LE[d(aIle)]K[dOrn][d(aIle)][dF][dH][dD][dN]; lactam 4-C)	9.03% (inactive)	–
O=C(N/N=C\c1ccc([N+](=O)[O-])o1)c1ccc(O)cc1	–	2.24 µM (active)
C[C@@H](CNC1CCCCC1)OC(=O)c1ccccc1	-5.62% (inactive)	–
CCOC(=O)O[C@@H](C)OC(=O)[C@@H]1N2C(=O)[C@@H](NC(=O)[C@@H](N)c3ccccc3)[C@H]2SC1(C)C	2.97% (inactive)	–
Cc1ccsc1/C=C\C1=NCCCN1C	4.25% (inactive)	–
O=C(O)COCCN1CCN([C@@H](c2ccccc2)c2ccc(Cl)cc2)CC1	-2.52% (inactive)	–
C#C[C@]1(O)CC[C@@H]2[C@H]3CCC4=CCCC[C@@H]4[C@@H]3CC[C@@]21C	6.23% (inactive)	–
CC1(C)[C@@H](OC(=O)CCC(=O)O)CC[C@@]2(C)[C@H]1CC[C@@]1(C)[C@H]2C(=O)C=C2[C@H]3C[C@](C)(C(=O)O)CC[C@]3(C)CC[C@@]21C	2.32% (inactive)	–
C[C@H](CCC(=O)O)[C@H]1CC[C@@H]2[C@@H]3[C@@H](O)C[C@H]4C[C@@H](O)CC[C@@]4(C)[C@H]3CC[C@@]21C	-17.1% (inactive)	–

Tested on: CP191
Experiment: as above
Settings: P. falciparum in erythrocytes, SYBR Green DNA, 72 h; series mostly up to 12.8 µM; activity, negative = inhibition: at the top concentration
How it was run: as §1

SMILES	activity, negative = inhibition	Potency
C[C@@H]1C[C@H]2[C@@H]3C[C@H](F)C4=CC(=O)C=C[C@@]4(C)[C@]3(F)[C@H](O)C[C@]2(C)[C@@]1(O)C(=O)CO	5.79% (inactive)	–
C[C@H](O)Cn1cnc2c1c(=O)n(C)c(=O)n2C	-2.49% (inactive)	–
CCCCC[C@H](O)/C=C\[C@@H]1[C@H](O)CC(=O)[C@@H]1CCCCCCC(=O)O	-3.61% (inactive)	–
CC(=C(CCOP(=O)(O)O)SC(=O)c1ccccc1)N(C=O)Cc1cnc(C)nc1N	5.41% (inactive)	–
NC[C@@H]1O[C@@H](O[C@H]2[C@H](O)[C@H](O[C@@H]3O[C@H](CO)[C@@H](O)[C@H](N)[C@@H]3O)[C@@H](N)C[C@H]2N)[C@H](N)C[C@@H]1O	-10.2% (inactive)	–
CCc1c(C)[nH]c2c1C(=O)[C@H](CN1CCOCC1)CC2	-0.788% (inactive)	–
C=C1c2c(Cl)ccc(O)c2C(O)=C2C(=O)[C@@]3(O)C(O)=C(C(N)=O)C(=O)[C@@H](N(C)C)[C@@H]3[C@@H](O)[C@H]12	-18.5% (inactive)	–
CC[C@H](C)[C@H](N)C1=N[C@H](C(=O)N[C@@H](CC(C)C)C(=O)N[C@@H](CCC(=O)O)C(=O)N[C@@H](C(=O)N[C@H]2CCCCNC(=O)[C@@H](CC(N)=O)NC(=O)[C@@H](CC(=O)O)NC(=O)[C@@H](Cc3cnc[nH]3)NC(=O)[C@@H](Cc3ccccc3)NC(=O)[C@@H]([C@@H](C)CC)NC(=O)[C@@H](CCCN)NC2=O)[C@@H](C)CC)CS1 ({Ileψ(thiazoline)Cys}-LE[d(aIle)]K[dOrn][d(aIle)][dF][dH][dD][dN]; lactam 4-C)	1.08% (inactive)	–
O=C(N/N=C\c1ccc([N+](=O)[O-])o1)c1ccc(O)cc1	–	3.16 µM (active)
CCOC(=O)O[C@@H](C)OC(=O)[C@@H]1N2C(=O)[C@@H](NC(=O)[C@@H](N)c3ccccc3)[C@H]2SC1(C)C	-4.73% (inactive)	–
Cc1ccsc1/C=C\C1=NCCCN1C	0.133% (inactive)	–
C#C[C@]1(O)CC[C@@H]2[C@H]3CCC4=CCCC[C@@H]4[C@@H]3CC[C@@]21C	-13.4% (inactive)	–
CC1(C)[C@@H](OC(=O)CCC(=O)O)CC[C@@]2(C)[C@H]1CC[C@@]1(C)[C@H]2C(=O)C=C2[C@H]3C[C@](C)(C(=O)O)CC[C@]3(C)CC[C@@]21C	-0.13% (inactive)	–
C[C@H](CCC(=O)O)[C@H]1CC[C@@H]2[C@@H]3[C@@H](O)C[C@H]4C[C@@H](O)CC[C@@]4(C)[C@H]3CC[C@@]21C	-27% (inactive)	–
CN1CCO[C@H](c2ccccc2)c2ccccc2C1	-22.6% (inactive)	–
